{"source": "paper PMC5540273", "about": "(PLoS ONE, 2017);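 also: KINOMEscan kinase panel screen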"}
{"tested_on": "SRPK1", "details": "concentration: 1 μM, replicates: in singlicate; n = 1", "units": {"%Inh": "%"}}
{"smiles": "Cc1cccc(-c2nc(-c3ccc(S(C)(=O)=O)cc3)sc2-c2ccncc2)c1", "%Inh": 15}
{"smiles": "CN1c2ccc(CNc3ccc(F)cc3)cc2-c2c(cnn2C)S1(=O)=O", "%Inh": 0}
{"smiles": "O=C1Cc2cc(Nc3nc(NCc4cccc(S(=O)(=O)C(F)(F)F)c4)ncc3C(F)(F)F)ccc2N1", "%Inh": 0}
{"smiles": "COc1cc2c(cc1OC[C@@H](O)CO)ncc1c3ccc(C#N)cc3[nH]c21", "%Inh": 0}
{"smiles": "COc1ccc(S(=O)(=O)NC2CCN(c3cc(C)nc(Nc4cccc(C#N)c4)n3)CC2)cc1.O=C(O)C(F)(F)F", "note": "[GSK1653539]", "%Inh": 0}
{"smiles": "[2H]C([2H])(c1cccc(C(F)(F)F)c1C)n1ccn2c(=O)nc(N3CCOCC3)cc12", "note": "[GSK2336394]", "%Inh": 37}
{"smiles": "Cc1cccc(-c2nc(Nc3ccc4ncsc4c3)c3ccccc3n2)n1", "note": "[GW867588]", "%Inh": 0}
{"smiles": "COc1cc2ncn(-c3cc(OCc4sccc4Cl)c(C(N)=O)s3)c2cc1OC", "note": "[GSK448459]", "%Inh": 88}
{"smiles": "CCc1ccnc(/C=C/c2n[nH]c3cc(Sc4ccccc4C(=O)NC)ccc23)c1", "%Inh": 53}
{"smiles": "C[C@@H](Oc1cc(-n2cnc3ccc(NC(=O)NC(C)(C)C)cc32)sc1C(N)=O)c1ccccc1Cl", "note": "[GSK346294]", "%Inh": 20}
{"smiles": "COc1cc2c(cc1OCCN1CCN(C)CC1)ncc1c3ccc(C#N)cc3[nH]c21", "%Inh": 7}
{"smiles": "COCCNC(=O)c1ccc(-c2cc(C(=O)NC3CC3)cc(F)c2C)cc1", "note": "[GW868318]", "%Inh": 7}
{"smiles": "COc1cc(Nc2nccc(N3CCC(NC(=O)c4cccc(NC(C)=O)c4)C3)n2)cc(OC)c1OC", "note": "(centres unmarked) [GSK1379754]", "%Inh": 61}
{"smiles": "CN1c2ccc(NCc3ccc(F)cc3)cc2-c2c(cnn2C)S1(=O)=O", "%Inh": 0}
{"smiles": "Cc1nnc(-c2ccc3ncc(-c4ccc(S(C)=O)cc4)n3c2)o1", "note": "(centres unmarked)", "%Inh": 0}
{"smiles": "O=C(NCCCN1CCOCC1)c1cccc(Nc2nccc(Nc3ccc(Oc4ccccc4)cc3)n2)c1", "note": "[GW663929]", "%Inh": 25}
{"smiles": "Cc1cccc(Cn2ccn3c(=O)cc(N4CCOCC4)nc23)c1", "note": "[GSK2297542]", "%Inh": 11}
{"smiles": "Nc1nc(-c2ccc3c(N)n[nH]c3c2)cc(N2CCCC2)n1", "note": "[GSK2227430]", "%Inh": 4}
{"smiles": "Fc1ccc(-c2ncn(CCCN3CCOCC3)c2-c2cccnc2)cc1", "note": "[SB-211743]", "%Inh": 0}
{"smiles": "O=C(NOCC1CC1)c1ccc(F)c(F)c1Nc1ccc(I)cc1Cl", "%Inh": 0}
{"smiles": "NS(=O)(=O)c1cccc(-c2ccc3ncc(N4CCOCC4)nc3c2)c1", "note": "[GSK1535721]", "%Inh": 0}
{"smiles": "Cn1ccc2ncnc(Oc3ccc(NC(=O)Nc4ccncc4)c(Cl)c3)c21", "%Inh": 0}
{"smiles": "NS(=O)(=O)c1cccc(-c2ccc3nccc(-c4cccc(S(N)(=O)=O)c4)c3c2)c1", "note": "[GW867253]", "%Inh": 0}
{"smiles": "CCc1nc(-c2cccc(C)c2)c(-c2ccnc(NCc3ccccc3)c2)s1", "%Inh": 1}
{"smiles": "O=C(Nc1cccc(-c2nn3ncccc3c2-c2ccnc(Nc3cccc(C(F)(F)F)c3)n2)c1)c1c(F)cccc1F", "note": "[GSK299495]", "%Inh": 0}
{"smiles": "O=c1cc(N2CCOCC2)nc2n(Cc3cccc(F)c3)ccn12", "note": "[GSK2297430]", "%Inh": 23}
{"smiles": "O=C1NC(=O)C(N2CCc3ccccc32)=C1c1cccc(Cl)c1", "note": "[SB-408010]", "%Inh": 14}
{"smiles": "Cl.Oc1cccc(Nc2ccnc3cc(-c4ccncc4)ccc23)c1", "note": "[GW494601]", "%Inh": 46}
{"smiles": "COc1ccc(COc2cc(-n3cnc4ccccc43)sc2C(N)=O)cc1", "note": "[GSK1024304]", "%Inh": 29}
{"smiles": "COc1ccc(Nc2ncc(C#N)c(Nc3ccccc3C(N)=O)n2)cc1N1CCN(C)CC1.Cl", "note": "[GSK1558669]", "%Inh": 99.9}
{"smiles": "Cc1cn2c(=O)cc(N3CCOCC3)nc2n1Cc1cccc(Cl)c1Cl", "note": "[GSK2334006]", "%Inh": 21}
{"smiles": "N#Cc1c(N2CCOCC2)sc(-c2ccn[nH]2)c1-c1ccc(Cl)cc1", "%Inh": 0}
{"smiles": "N#Cc1ccc(-c2cc(-c3c[nH]nc3-c3ccccn3)ccn2)cc1", "note": "[GW693028]", "%Inh": 0}
{"smiles": "Cc1nnc(-c2ccc3occ(-c4ccc(C(C)O)cc4)c3c2)o1", "note": "(centres unmarked)", "%Inh": 0}
{"smiles": "Cc1c(Cn2c(C)nn3c(=O)cc(N4CCOC(C)C4)nc23)cccc1C(F)(F)F", "note": "(centres unmarked) [GSK2344444]", "%Inh": 32}
